# Inconclusive results are not listed. Unmarked numbers belong to inactive results. Calls of active or inactive are those of the source. Calls come from the whole dose curve; as a rule, active = well fitted activation curve with a large enough effect in the repeat runs; inconclusive = weak or mixed curves; inactive = no such curve, though single readings can be large or run the other way.
# Target: Aryl hydrocarbon receptor (Homo sapiens) (UniProt P35869)
# Experiment: qHTS assay to identify small molecule that activate the aryl hydrocarbon receptor (AhR) signaling pathway (AID 743085); note: nearly all actives have a fitted effect of over 15% in size;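 for activation: HG2L7.5c1 human HepG2 liver cells with stably integrated DRE-driven firefly reporter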
# Details: HepG2 AhR-luc (HG2L7.5c1), luciferase, 24 h; series mostly up to 70.3 µM; activation: at the top concentration
# From the text: U.S. Tox21 Program National Center for Advancing Translational Sciences [NCATS] NIH Chemical Genomics Center [NCGC] U.S. Environmental Protection Agency [EPA] National Institutes of Environmental Health Sciences [NIEHS] National Toxicology Program [NTP] U.S. Food and Drug Administration [FDA] Tox21 Assay overview: The Aryl hydrocarbon Receptor (AhR), a member of the family of basic helix-loop-helix transcription factors, is crucial to adaptive responses to environmental changes. AhR mediates cellular responses to environmental pollutants such as aromatic hydrocarbons through induction of phase I and II enzymes but also interacts with other nuclear receptor signaling pathways. A cell based HepG2-AhR-luc assay (HG2L7.5c1 cell line, developed by Dr. Michael S. Denison, University of California at Davis, was used to assess the activation of AhR. HepG2 (human hepatocellular carcinoma) cells were stably transfected with an Ah receptor-responsive firefly luciferase reporter gene plasmid containing 20 dioxin responsive elements and luciferase reporter gene. Increased luciferase activity can be used to identify the compounds that induce AhR activation.
# Tox21 Assay Protocol Summary: 4000 cells in 5 uL/well were dispensed into white wall/solid bottom 1536-well plates using a Multidrop Combi (Thermo Fisher Scientific Inc., Waltham, MA) dispenser. After the assay plates were incubated at 37C for 5 h, 23 nL of compound or DMSO vehicle was transferred to the assay plates by a pintool station (Kalypsys, San Diego, CA). The plates were incubated at 37C for 24 hr. After 1 ul/well of CellTiter-Fluor reagent (Promega, Madison, WI) was added into the assay plates using a Flying Reagent Dispenser (FRD) (Aurora Discovery, CA), the assay plates were incubated at 37C for 30 min. The fluorescence intensity in the plates was measured using a ViewLux plate reader (PerkinElmer, Shelton, CT), followed by the addition of 4 uL of ONE-Glo Luciferase Assay reagent (Promega) using an FRD (Aurora Discovery). After the assay plates were incubated at room temperature for 30 min, luminescence intensity was measured using a ViewLux plate reader (Perkin Elmer).
# % is set by controls: 0 for no effect and ±100 for the full control effect; potency is the fitted concentration of half-maximal effect.
# Sequence of Aryl hydrocarbon receptor (Homo sapiens) (P35869 whole entry, looked up): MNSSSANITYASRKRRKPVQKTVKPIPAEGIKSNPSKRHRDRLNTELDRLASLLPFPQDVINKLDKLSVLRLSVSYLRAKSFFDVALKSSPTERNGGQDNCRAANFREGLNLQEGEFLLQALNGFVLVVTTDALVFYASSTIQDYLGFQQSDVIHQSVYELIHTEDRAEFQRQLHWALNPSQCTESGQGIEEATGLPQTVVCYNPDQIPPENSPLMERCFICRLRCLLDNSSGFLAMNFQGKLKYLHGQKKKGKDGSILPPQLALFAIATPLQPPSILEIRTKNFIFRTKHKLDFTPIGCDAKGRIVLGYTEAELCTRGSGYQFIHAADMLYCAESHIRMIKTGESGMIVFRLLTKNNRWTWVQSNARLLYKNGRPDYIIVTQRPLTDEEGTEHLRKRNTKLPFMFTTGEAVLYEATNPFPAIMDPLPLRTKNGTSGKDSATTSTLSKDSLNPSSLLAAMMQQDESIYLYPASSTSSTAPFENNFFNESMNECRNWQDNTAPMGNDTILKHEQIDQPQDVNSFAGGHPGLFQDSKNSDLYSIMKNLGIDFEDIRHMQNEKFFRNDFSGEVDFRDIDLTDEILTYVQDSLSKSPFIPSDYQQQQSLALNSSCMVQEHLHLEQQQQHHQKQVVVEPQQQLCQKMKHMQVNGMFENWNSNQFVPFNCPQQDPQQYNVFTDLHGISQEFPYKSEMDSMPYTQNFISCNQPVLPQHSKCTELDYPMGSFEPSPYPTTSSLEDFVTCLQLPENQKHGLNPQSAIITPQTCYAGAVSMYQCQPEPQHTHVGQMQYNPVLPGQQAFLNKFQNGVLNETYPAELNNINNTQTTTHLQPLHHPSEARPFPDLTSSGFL
SMILES,activation,Potency
CC1=CC(O)CC(C)(C)C1 (stereo not given),-0.341%,
CC(=O)[C@H]1CC[C@H]2[C@@H]3C[C@H](C)C4=CC(=O)CC[C@]4(C)[C@H]3[C@@H](O)C[C@]12C,4.23% [at 32.5 µM],
O=S1OCCO1,-1.84% [at 95 µM],
CCCCN(CCCC)C(=S)SSC(=S)N(CCCC)CCCC,0.423%,
CCCOc1ccc(S(=O)(=O)N2CCN(CC)CC2)cc1-c1nc2c(CC)n(Cc3ccccn3)nc2c(=O)[nH]1,-0.17%,
C1COCO1,5.24%,
C=CCCCCCCCCCCCCCCCC,-0.177% [at 8.47 µM],
COC(=O)CC(=O)C(C)(C)C,-0.101%,
C=CC(C)=CCC=C(C)C,-0.546%,
CC[C@H](NC(=O)c1cc(F)ccc1NS(=O)(=O)c1cccc2cccnc12)c1ccccc1,6.05%,
CCc1c2c(nc3ccc(OC(=O)N4CCC(N5CCCCC5)CC4)cc13)-c1cc3c(c(=O)n1C2)COC(=O)[C@]3(O)CC,0.0284%,
CCN(CC)CCNC(=O)c1ccc(NC(C)=O)cc1,5.25%,
CN1CCN(c2c(F)cc3c(=O)c(C(=O)O)cn4c3c2OCN4C)CC1,-0.596%,
CN(C)C(=O)Nc1ccc(Oc2ccc(Cl)cc2)cc1,3.72%,
C=CC(=C)CCCC(C)(C)OC(C)=O,4.37%,
COCc1c(C(C)C)nc(C(C)C)c(/C=C/[C@@H](O)C[C@@H](O)CC(=O)O)c1-c1ccc(F)cc1,3.38%,
C/C=C(\C)C(=O)OCCC(C)CCC=C(C)C (stereo not given),3.24%,
Cc1ccccc1N1C(=O)c2cc(S(N)(=O)=O)c(Cl)cc2NC1C (stereo not given),,inactive
CC(=O)Nc1ccccc1C,-0.0543% [at 95 µM],
C[C@@H]1C[C@H]2[C@@H]3CCC4=CC(=O)C=C[C@]4(C)[C@@]3(F)[C@@H](O)C[C@]2(C)[C@@]1(O)C(=O)CO,8.75% [at 95 µM],

SMILES,activation,Potency
O=C(CCC1CCN(Cc2ccccc2)CC1)c1ccc2c(c1)NCCCC2,,23.7 µM (active)
COC(=O)Nc1nc2ccc(C(=O)c3cccs3)cc2[nH]1,,3.76 µM (active)
CC1CN(c2cc3c(cc2F)c(=O)c(C(=O)O)cn3-c2ccc(F)cc2F)CCN1 (stereo not given),2.54%,
CO[Si](C)(OC)OC,-0.119%,
CCCCCCCC/C=C\CCCCCCCC(=O)OC,-2.27%,
C/C=C/C=C/CCCCCCCO,-0.819%,
O=C(CCCCCCC(=O)Nc1ccccc1)NO,,inactive
Cc1ccc(S)cc1,-0.919%,
CN(C(=O)C(Cl)Cl)c1ccc(OC(=O)c2ccco2)cc1,1.46%,
O=C(O)c1ccc(CO)o1,0.799% [at 95 µM],
C=C(C)C(=O)OCCOC(=O)CC(C)=O,-0.727%,
NCC1CCCC(CN)C1 (stereo not given),-0.477%,
CCOC(=O)OCC,-0.585% [at 95 µM],
CCC1(C)CC(=O)NC1=O (stereo not given),-0.0995%,
NC(=O)N(O)[C@@H]1COc2cc(OCc3ccccc3)ccc21,-0.473%,
CCC(Cc1ccccc1)(C(=O)c1ccc(N2CCOCC2)cc1)N(C)C (stereo not given),7.12%,
CC(=O)CC(c1ccc([N+](=O)[O-])cc1)c1c(O)c2ccccc2oc1=O (stereo not given),-0.145% [at 32.5 µM],
CCCCN(CCCC)CCCOC(=O)c1ccc(N)cc1,0.615% [at 32.5 µM],
O=C(NCCCN1CCOCC1)c1ccc(Cl)cc1,4.79%,
Cc1c(C(=O)NN2CCCCC2)nn(-c2ccc(Cl)cc2Cl)c1-c1ccc(Cl)cc1,0.26%,

# — PubChem BioAssay (Tox21)
